# Measured values taken from PubChem BioAssay (NCATS).
# Records with an inconclusive call do not appear. Entries that show only a call come without a potency. Calls of active or inactive are those of the source. Calls come from the whole dose curve; as a rule, active = well fitted inhibition curve with a large enough effect; inconclusive = small, poorly fitted or top-dose-only effect; inactive = flat fitted curve, though single readings scatter.
# Legend:
# Assay in all cases: qHTS profiling for inhibitors of Plasmodium falciparum proliferation (AID 504749); note: nearly all actives have a fitted effect of over 60% in size
# Settings in all cases: P. falciparum in erythrocytes, SYBR Green DNA, 72 h; series mostly up to 28.7 µM
# C2A = test system: C2A
# How it was run: (§1)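 Three-day growth assay of blood-stage parasites in erythrocytes (0.3% parasitemia, 2.5% hematocrit) at 37 C, 5% CO2, quantified by SYBR Green DNA staining after overnight detergent lysis.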
# CP185 = test system: CP185
# How it was run: as §1
# CP191 = test system: CP191
# How it was run: as §1
# CP192 = test system: CP192
# How it was run: as §1
# CP194 = test system: CP194
# How it was run: as §1
# CP201 = test system: CP201
# How it was run: as §1
# CP203 = test system: CP203
# How it was run: as §1
# CP211 = test system: CP211
# How it was run: as §1
# CP215 = test system: CP215
# How it was run: as §1
# CP217 = test system: CP217
# How it was run: as §1
# CP238 = test system: CP238
# How it was run: as §1
# CP247 = test system: CP247
# How it was run: as §1
# CP250 = test system: CP250
# How it was run: as §1
# CP252 = test system: CP252
# How it was run: as §1
# CP256 = test system: CP256
# How it was run: as §1
# CP262 = test system: CP262
# How it was run: as §1
# CP265 = test system: CP265
# How it was run: as §1
# CP266 = test system: CP266
# How it was run: as §1
# CP237 = test system: CP237
# How it was run: as §1
# CP260 = test system: CP260
# How it was run: as §1
# Potency is the fitted concentration of half-maximal effect.
Structure (SMILES),Potency (C2A),outcome (CP185),outcome (CP191),Potency (CP192),Potency (CP194),Potency (CP201),Potency (CP203),Potency (CP211),Potency (CP215),Potency (CP217),Potency (CP238),outcome (CP247),Potency (CP250),Potency (CP252),outcome (CP256),outcome (CP262),Potency (CP265),Potency (CP266),Potency (CP237),Potency (CP260)
C=C1c2cccc(O)c2C(O)=C2C(=O)[C@@]3(O)C(O)=C(C(N)=O)C(=O)[C@@H](N(C)C)[C@@H]3[C@@H](O)[C@H]12,inactive,inactive,inactive,inactive,inactive,inactive,inactive,inactive,inactive,inactive,inactive,inactive,inactive,inactive,inactive,inactive,inactive,inactive,–,–
O=C(O)c1nc(=O)[nH]c(=O)[nH]1,inactive,inactive,inactive,inactive,inactive,inactive,inactive,inactive,–,inactive,inactive,inactive,inactive,inactive,inactive,inactive,inactive,inactive,inactive,inactive
Clc1ccc(COC(Cn2ccnc2)c2ccc(Cl)cc2Cl)c(Cl)c1 (stereo not drawn),–,–,–,–,–,–,5.1 µM (active),–,5.73 µM (active),3.16 µM (active),–,–,–,–,–,–,–,–,3.55 µM (active),–
CN1CC(=O)N2C(Cc3c([nH]c4ccccc34)[C@H]2c2ccc3c(c2)OCO3)C1=O (stereo partly drawn),inactive,inactive,inactive,inactive,inactive,inactive,inactive,inactive,inactive,inactive,inactive,inactive,inactive,inactive,inactive,inactive,inactive,inactive,inactive,–
CC(C)CN(C[C@@H](O)[C@H](Cc1ccccc1)NC(=O)O[C@H]1CO[C@H]2OCC[C@H]21)S(=O)(=O)c1ccc(N)cc1,inactive,inactive,inactive,inactive,inactive,inactive,inactive,inactive,inactive,inactive,inactive,inactive,inactive,inactive,inactive,inactive,inactive,inactive,inactive,inactive
N#Cc1c(N(CC(=O)O)CC(=O)O)sc(C(=O)O)c1CC(=O)O,inactive,inactive,inactive,inactive,inactive,inactive,inactive,inactive,inactive,inactive,inactive,inactive,inactive,inactive,inactive,inactive,inactive,inactive,inactive,inactive
COc1cc2c(cc1OC)CC(=O)N(CCCN(C)C[C@H]1Cc3cc(OC)c(OC)cc31)CC2,inactive,inactive,inactive,inactive,inactive,inactive,inactive,inactive,inactive,inactive,inactive,inactive,inactive,inactive,inactive,inactive,inactive,inactive,–,inactive
O=C1C(CCC(O)c2ccc(F)cc2)C(c2ccc(O)cc2)N1c1ccc(F)cc1 (stereo not drawn),inactive,inactive,inactive,inactive,inactive,inactive,inactive,inactive,inactive,inactive,inactive,inactive,inactive,inactive,inactive,inactive,inactive,inactive,inactive,inactive
CN1CCN2c3ncccc3Cc3ccccc3C2C1 (stereo not drawn),inactive,inactive,inactive,–,–,inactive,–,–,inactive,inactive,inactive,inactive,inactive,inactive,inactive,inactive,inactive,inactive,inactive,inactive
COc1c(C)c2c(c(O)c1CC=C(C)CCC(=O)OCCN1CCOCC1)C(=O)OC2,11.2 µM (active),–,–,8.49 µM (active),6.75 µM (active),13.5 µM (active),6.01 µM (active),6.01 µM (active),6.01 µM (active),7.94 µM (active),7.94 µM (active),–,7.94 µM (active),8.91 µM (active),–,–,7.94 µM (active),12 µM (active),8.91 µM (active),11.2 µM (active)
CS(=O)(=O)c1ccc(C2=C(c3ccccc3)C(=O)OC2)cc1,inactive,inactive,inactive,–,inactive,inactive,inactive,inactive,–,inactive,inactive,inactive,inactive,inactive,inactive,inactive,inactive,inactive,inactive,inactive
Fc1ccc(C(c2ccc(F)cc2)N2CCN(CC=Cc3ccccc3)CC2)cc1,–,–,–,inactive,–,–,–,–,–,–,–,–,–,–,–,inactive,–,–,–,–
Cc1cc2nc3c(=O)[nH]c(=O)nc-3n(CC(O)C(O)C(O)CO)c2cc1C (stereo not drawn),inactive,inactive,–,inactive,inactive,inactive,inactive,inactive,inactive,inactive,inactive,–,inactive,inactive,inactive,inactive,inactive,inactive,inactive,inactive
COc1ccnc(CS(=O)c2nc3ccc(OC(F)F)cc3[nH]2)c1OC (stereo not drawn),inactive,inactive,inactive,inactive,inactive,inactive,inactive,inactive,inactive,inactive,inactive,inactive,inactive,inactive,inactive,inactive,inactive,inactive,inactive,inactive
N#CC(c1ccc(Cl)cc1)c1c(Cl)cc(-n2ncc(=O)[nH]c2=O)cc1Cl (stereo not drawn),inactive,inactive,inactive,inactive,inactive,inactive,inactive,inactive,inactive,inactive,inactive,inactive,inactive,inactive,inactive,inactive,inactive,inactive,inactive,inactive
NS(=O)(=O)c1cc(Cl)c(Cl)c(S(N)(=O)=O)c1,inactive,inactive,inactive,inactive,inactive,inactive,inactive,inactive,inactive,inactive,inactive,inactive,inactive,inactive,inactive,inactive,inactive,inactive,inactive,inactive
